Screening data (PubChem BioAssay)
Mac1 fbg inh – inhibitors of CD11b/CD18 adhesion to fibrinogen, primary screen, K562 cells, luminescence. inhibition, % at 10 µM. AID 1497, 2009. ATPlite luminescence; Mn2+ added to activate the integrin. Integrin beta-2 (Homo sapiens) + Integrin alpha-M (Homo sapiens), P05107+P11215. 0.54% of 93,000 active;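 active = primary inhibition of 50% or more at 10 µM, then 40% or more on retest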
ERb SRC1 inh – inhibitors of ERβ-SRC1 coactivator interaction, primary screen, biochemical, TR-FRET, ERβ LBD, SRC-1 peptide. Estrogen receptor beta (Homo sapiens), Q92731. TR-FRET ER-beta LBD / SRC1-Cy5 peptide binding; receptor agonist-loaded with 1 µM estradiol. inhibition, % at 25.6 µM. 1.3% of 86,000 active. AID 633, 2007;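 active = compounds whose percent inhibition of the receptor-coactivator binding signal exceeds about 50% in the single-dose screen, limit read from the data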;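 also: 0% = receptor plus peptide wells without compound and 100% = peptide-only wells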
ERa coact pot – enhancers of ERα–SRC-1 coactivator binding, primary screen, biochemical, TR-FRET, ERα LBD, low estradiol; Estrogen receptor (Homo sapiens), P03372; TR-FRET ERalpha-LBD/SRC-Cy5 coactivator binding, 2 h; 100 = basal binding, no effect; coactivator binding (% of control), % at 25.6 µM; 1.3% of 86,000 active; AID 639, 2007; in the data active = activity above about 200%;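 also: binding measured in presence of low estradiol as agonist stimulus; 0% = peptide alone without receptor and 100% = receptor with peptide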
Target sequence (P03372 whole entry, looked up, the tested form may be a part): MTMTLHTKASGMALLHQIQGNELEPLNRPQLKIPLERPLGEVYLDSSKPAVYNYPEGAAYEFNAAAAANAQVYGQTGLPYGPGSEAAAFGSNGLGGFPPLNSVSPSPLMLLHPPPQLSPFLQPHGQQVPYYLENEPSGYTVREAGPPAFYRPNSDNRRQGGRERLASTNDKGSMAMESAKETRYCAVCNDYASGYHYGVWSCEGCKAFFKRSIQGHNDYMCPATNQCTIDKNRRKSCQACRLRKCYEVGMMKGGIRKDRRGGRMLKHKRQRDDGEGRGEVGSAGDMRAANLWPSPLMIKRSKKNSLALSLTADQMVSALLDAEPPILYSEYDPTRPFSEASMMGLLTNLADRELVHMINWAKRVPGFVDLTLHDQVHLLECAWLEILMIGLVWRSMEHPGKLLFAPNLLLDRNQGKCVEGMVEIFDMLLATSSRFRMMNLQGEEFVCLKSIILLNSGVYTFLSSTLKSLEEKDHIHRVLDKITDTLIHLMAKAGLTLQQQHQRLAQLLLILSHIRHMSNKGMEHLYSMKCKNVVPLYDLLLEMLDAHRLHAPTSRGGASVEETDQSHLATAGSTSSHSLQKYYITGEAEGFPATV
ERa SRC1 inh – ERα–SRC-1 coactivator interaction inhibitors, primary screen, biochemical, TR-FRET, ERα LBD, estradiol-bound; TR-FRET ER-alpha LBD / SRC-1 peptide; inhibition, % at 25.6 µM; 1.7% of 86,000 active; AID 629, 2007; in the data active = inhibition above about 50%;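 also: 0% = receptor plus peptide control and 100% = peptide only without receptor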
CD11b adhes enh – enhancers of CD11b/CD18 adhesion to fibrinogen, primary screen, K562 cells, luminescence; ATPlite luminescence; activation, % at 10 µM; 0.07% of 93,000 active; AID 1499, 2009;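 active = 10 µM primary screen giving 50% or more activity, confirmed by 40% or more on retest at that dose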
Starred values were filed as active, the others as inactive; . = no result given; [ ] = another dose, or the depositor's remark. Compounds with a hit are over-represented: about 3.1% of the library has one in this group of screens.

SMILES	Mac1 fbg inh	ERb SRC1 inh	ERa coact pot	ERa SRC1 inh	CD11b adhes enh
CCOC(=O)COn1c(=O)c(=O)n(O)c2ccccc21	2	50*[fluorescence artefact?]	74	36	-2
Cc1nc(-c2ccccc2)nc2[nH]c(-c3ccccc3)cc(=O)c12	-3	44	334*[fluorescence artefact?]	24	3
COc1ccc2c3c(cccc13)NN=C2C	.	99*[fluorescence artefact?]	-3	98*[fluorescence artefact?]	.
Cc1cccc(-n2c(SCC(=O)N3CC(=O)Nc4ccccc43)nc3ccccc3c2=O)c1C	4	.	.	.	-4
Cc1ccc(S(=O)(=O)N(C)c2ccc(C(=O)N3CCN(Cc4ccc5c(c4)OCO5)CC3)cc2)cc1	61*	-9	89	-1	-9
CCOC(=O)c1c(C)sc(Sc2ccc(Cl)cc2[N+](=O)[O-])c1OC	13	2	85	-6	0
NC(=O)NCc1ccc(Cl)cc1	6	.	.	.	-1
COCCCNC(=O)Cn1nnc(-c2ccc(NC(=O)c3ccc(F)cc3)cc2)n1	-22	46	258*[fluorescence artefact?]	48	54
CC1Cc2ccccc2N1C(=O)CSc1nnc(NC(=O)Cc2cccs2)s1 (centres undefined)	-1	47	56	62*	7
O=C(CCCn1nnc(-c2cccnc2)n1)c1ccc(F)cc1	2	-9	95	0	-2
CCOC(=O)COc1ccccc1/C=C\[N+](=O)[O-]	30	.	.	.	-2
COc1cc(NC(=O)c2cccs2)c(C(=O)OCC(=O)NC(C)c2ccccc2)cc1OC (centres undefined)	-2	.	.	.	-2
O=C(Nc1cccc(Cl)c1)c1cc(S(=O)(=O)NCCc2ccc(Cl)cc2)ccc1F	75	.	.	.	-8
O=C(Oc1ccccc1)N1CCN(c2ccc(F)cc2)CC1	6	-9	102	-7	-4
Cc1ccc(C2CC(c3cccs3)=NN2C(=O)c2ccc(Br)o2)cc1 (centres undefined)	14	-8	138	13	2
O=[N+]([O-])c1ccccc1NCCNc1ncc(C(F)(F)F)cc1Cl	-2	.	.	.	1
COc1ccc(C2CC(=O)Nc3ccccc3S2(=O)=O)cc1OC (centres undefined)	28	50*	55	32	-3
O=C(O)c1cccc(Nc2nc(N3CCOCC3)nc(N3CCOCC3)n2)c1	-2	-6	626*[fluorescence artefact?]	-4	4
Cc1ccc(NC(=O)c2sc3nc4c(c(-c5ccco5)c3c2N)CCC4)cc1	-6	43	72	59*	-4
Cc1cc(N2CCN(C(=O)c3ccco3)CC2)n2nc(C)c(-c3ccccc3)c2n1	13	5	220*	-28	4
COc1ccc(OCC(=O)N/N=C(/C)Cc2ccccc2)cc1	-19	.	.	.	1
CCOC(=O)c1c(NC(=O)c2cccs2)sc2c1CCC2	21	15	263*[fluorescence artefact?]	16	-2
COc1ccc(C(=O)Nc2ccc(C)cn2)c(OC)c1	76*	-17	108	-17	-8
N=C1C(c2nc(-c3ccc(Cl)cc3)cs2)=C(O)CN1CCCN1CCOCC1	3	29	143	48	-2
O=[N+]([O-])c1cc([N+](=O)[O-])c2cccnc2c1Oc1ccccc1O	90*	.	.	.	-10
SMILES	Mac1 fbg inh	ERb SRC1 inh	ERa coact pot	ERa SRC1 inh	CD11b adhes enh
Nc1ccccc1Nc1cc(-c2cccc(Cl)c2)nn1-c1ccccc1	30	.	.	.	-2
CCOc1ccc(OCc2cccc(C(=O)O)c2)cc1	59*	.	.	.	-1
CSc1ccccc1C(=O)Nc1nccs1	25	-1	121	76*[fluorescence artefact?]	-4
Cc1ccc2nc(CCc3nc4ccc(C)cc4o3)oc2c1	-9	6	108	6	2
COc1ccccc1NS(=O)(=O)c1ccc(NC(=O)CCNC(=O)c2ccco2)cc1	-2	-12	124	8	68*
Clc1ccc(-n2c(SCc3nc4ccccc4[nH]3)nnc2-c2ccncc2)cc1	-1	.	.	.	-6
CCN1CCc2c(sc3c2c(NCc2ccco2)nc2nnnn23)C1	-6	62*[fluorescence artefact?]	20	85*[fluorescence artefact?]	5
CCOC(=O)c1cc2c(N)c(C(=O)c3cc(C#N)c(SC)nc3C)sc2nc1C	-6	31	174	69*[fluorescence artefact?]	0
COc1ccc(C2N(S(=O)(=O)c3ccc(C)cc3)CCN2S(=O)(=O)c2ccc(C)cc2)cc1	-21	1	102	2	2
Nc1ccc(N2CCCCCC2)cc1	-8	93*[fluorescence artefact?]	16	97*[fluorescence artefact?]	0
CN(c1ccc(C(=O)NCc2ccc3c(c2)OCO3)cc1)S(C)(=O)=O	21	81*[fluorescence artefact?]	101	-2	3
CCC(C)[C@H](NC(=O)Nc1cccc(Br)c1)C(=O)OC (some centres undefined)	-6	.	.	.	1
CCCNC(=O)CN(CCc1ccccc1)S(C)(=O)=O	-6	-1	108	4	2
Cc1ccc(-c2nnc(SCC(=O)Nc3sc(C)c(C)c3C#N)n2C)cc1	.	11	248*[fluorescence artefact?]	3	.
COCCCNC(=O)Cn1cc2c(n1)CCC(C)C2 (centres undefined)	-24	-1	205*	13	0
CC(C)OP(=O)(OC(C)C)C(NC(=O)c1ccc(Br)cc1)c1ccccc1 (centres undefined)	.	-8	101	-6	.
Cc1ccc(C(=O)Nc2nc3ccccc3n2CCN2CCCC2)cc1	13	-2	284*[fluorescence artefact?]	-8	-2
Cc1ccc(S(=O)(=O)c2c(C)cc(C)nc2Cl)c(C)c1	4	.	.	.	-3
COc1ccc(N2CCN(c3ncnc4c3[nH]c3ccccc34)CC2)cc1	18	-9	93	-8	-4
COc1ccc(-c2nn(-c3ccccc3)cc2C#N)cc1	-11	11	130	9	-4
Cc1ccccc1N(C(=O)Cn1nnc(-c2cccs2)n1)C(C(=O)NCCC(C)C)c1ccco1 (centres undefined)	.	-10	101	-4	.
Cc1ccc(C(=O)N/N=C(/CC(=O)c2cccs2)C(F)(F)F)cc1	98*	.	.	.	-9
COc1ccc(NS(=O)(=O)c2cc(OC)ccc2NC(=O)c2cc(C)oc2C)cc1	16	-2	134	-5	0
COc1cc(OC)cc(-n2c3nc4ccccc4nc3c3c(=O)n(CC4CCCO4)cnc32)c1 (centres undefined)	-8	48	124	57*[fluorescence artefact?]	81
COc1cc(/C=c2\s/c(=C(/C#N)C(=O)N3CCCC3)n(-c3ccccc3)c2=O)ccc1O	-1	19	64	59*	8
NC(=O)CSc1nnc2sc3ccccc3n12	0	-8	109	1	2
